VDR inh: vitamin D3 receptor (human) inhibition; P11473; VDR-SRC2-3 peptide fluorescence polarization, 2 h; 400,000 tested, 0.93% active; Potency, µM, inactives show max response, negative = inhibition, usual class: inhibitors; note: potency is the fitted concentration of half-maximal effect; % is set by controls: 0 for no effect and ±100 for the full control effect
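Fluorescence polarization assay of small-molecule disruption of VDR binding to coregulator peptide SRC2-3. Compounds and controls pin-transferred, then read after 2 h incubation at ambient room temperature.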
PLK1 PBD block: PLK1 (human) polo-box domain binding inhibition. 360,000 tested, 2.8% active. Potency, µM, inactives show max response, negative = inhibition, hits mostly inhibitors. P53350. AID 720504. Plk1 PBD binding of FITC phosphopeptide, fluorescence polarization; note: potency is the fitted concentration of half-maximal effect; series mostly up to about 57 µM; % is set by controls: 0 for no effect and ±100 for the full control effect; nearly all actives have a fitted effect of over 65% in size
TSG101-PTAP inh: blocks PTAP/TSG101 interaction to inhibit HIV-1 budding | Q99816 | Fluorescence polarization, FITC-PTAP peptide / Tsg101 binding | Potency, µM (series often up to 115 µM), without a hit: at the highest dose activity change, negative = inhibition, most hits filed as inhibitors | 340,000 tested, under 10 active; active = well fitted inhibition curve with a large enough effect in the main read-out, with a control signal flat, not every such curve was filed as active; inconclusive = small, poorly fitted or top-dose-only effect, or effect the other way, or a change in a side signal; inactive = no such curve, though single readings can be large or run the other way; note: potency is the fitted concentration of half-maximal effect; % of control where 0% means no effect
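Fluorescence polarization binding of Tsg101 binding domain (10 uM final) to FITC-labeled PTAP peptide (50 nM final) in HEPES pH 7.5 buffer with NaCl, Tween 20, EDTA, TCEP. Compounds added before peptide; binding 20 min at RT.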
TSHR antagonist: blocks TSH signaling through the human TSH receptor. P16473. TSHR-expressing cells, TSH-stimulated cAMP HTRF, 2 h; hits give low values. activity change, negative = inhibition, % at 11.5 µM. 330,000 tested, 0.2% active. AID 504810;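 active = activity change below a set negative limit, meaning inhibition stronger than a set level, cut at about -70% in these data; inconclusive = activity change between two set negative limits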; note: % is set by controls: 0 for no effect and ±100 for the full control effect
Target sequence (P16473 whole entry, looked up): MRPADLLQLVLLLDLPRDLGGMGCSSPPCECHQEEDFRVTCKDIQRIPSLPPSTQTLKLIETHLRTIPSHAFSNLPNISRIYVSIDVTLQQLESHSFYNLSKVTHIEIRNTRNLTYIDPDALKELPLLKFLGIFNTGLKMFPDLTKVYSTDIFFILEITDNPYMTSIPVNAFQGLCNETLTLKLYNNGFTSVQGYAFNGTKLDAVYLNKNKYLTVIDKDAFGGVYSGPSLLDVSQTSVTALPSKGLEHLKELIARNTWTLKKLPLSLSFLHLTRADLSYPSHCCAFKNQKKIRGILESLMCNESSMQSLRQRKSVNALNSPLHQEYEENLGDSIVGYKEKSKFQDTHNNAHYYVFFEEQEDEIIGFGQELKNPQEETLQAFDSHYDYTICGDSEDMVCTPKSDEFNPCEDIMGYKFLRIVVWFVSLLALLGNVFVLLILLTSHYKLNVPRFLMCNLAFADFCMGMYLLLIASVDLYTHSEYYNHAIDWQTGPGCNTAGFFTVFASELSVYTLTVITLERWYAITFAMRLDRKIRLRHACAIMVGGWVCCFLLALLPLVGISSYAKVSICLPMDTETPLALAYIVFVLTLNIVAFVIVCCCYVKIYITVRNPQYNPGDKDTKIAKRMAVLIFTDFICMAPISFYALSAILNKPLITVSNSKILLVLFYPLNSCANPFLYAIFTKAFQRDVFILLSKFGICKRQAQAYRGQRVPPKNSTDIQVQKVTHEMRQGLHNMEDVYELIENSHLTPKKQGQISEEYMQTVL
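TSHR-expressing cells, 200/well, pre-treated with compound, then stimulated with EC80 TSH (4nM final) for 2 hours at 37 deg C. cAMP measured by competitive HTRF: anti-cAMP cryptate antibody in lysis buffer plus cAMP-d2, read after 30 minutes at room temperature.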
uPA surface inh: inhibitors of cell surface uPA generation. Potency, µM (highest dose often 38.3 µM), without a hit: top-dose activity change, negative = inhibition, actives largely listed as inhibitors. 330,000 tested, 0.31% active. cell surface uPA generation assay, qHTS; active = well fitted inhibition curve with a large enough effect; inconclusive = small, poorly fitted or top-dose-only effect; inactive = no such curve, though single readings can be large or run the other way; tested in mouse RAW 264.7 cells; note: potency is the fitted concentration of half-maximal effect; % is set by controls: 0 for no effect and ±100 for the full control effect; nearly all actives have a fitted effect of over 55% in size
VDR confirm: confirmation of human vitamin D receptor inhibitors; shares compounds with VDR inh; VDR-coactivator inhibition assay, qHTS confirmation; Potency, µM, hits mostly inhibitors; 840 tested, 89% active; note: potency is the fitted concentration of half-maximal effect
VDR FP: VDR (human) coactivator binding inhibition, fluorescein polarization; shares compounds with VDR inh; VDR-coactivator binding, fluorescein fluorescence polarization; Potency, µM (doses to about 57.1 µM), without a hit: at the highest dose activity change, negative = inhibition, most hits filed as inhibitors; 840 tested, 48% active; AID 602200; note: potency is the fitted concentration of half-maximal effect
VDR bla: VDR (human) inhibition, cell-based beta-lactamase validation | shares compounds with VDR inh | VDR beta-lactamase reporter cells, FRET ratio; cells co-treated with VDR agonist LG190178 | Potency, µM (top dose mostly 46.1 µM), for inactives: top-dose activity change, negative = inhibition, usual class: inhibitors | 840 tested, 23% active | AID 602202; note: potency is the fitted concentration of half-maximal effect; % is set by controls: 0 for no effect and ±100 for the full control effect
VDR viability: cell toxicity, VDR inhibitor hit counter-screen. cytotoxicity counter-screen, cell viability, qHTS. shares compounds with VDR inh. 840 tested, 18% active. Potency, µM (titrated, usually from 48.3 µM), for the others: at the highest dose activity change, negative = cytotoxicity, usual class: cytotoxic;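 note: potency is the fitted concentration of half-maximal effect; plate controls were DMSO for no effect and high-concentration cycloheximide for full effect; nearly all actives have a fitted effect of over 75% in size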
Numbers without * were called inactive; ? = inconclusive; · = no result shown. Shown are actives, neighbours in structure and some others; about 3.1% of the full set was active somewhere. Unless noted, calls come from the whole dose curve; as a rule, active = well fitted curve in the direction sought with a large enough effect; inconclusive = small, poorly fitted or top-dose-only effect, or another doubt; inactive = no such curve, though single readings can be large; an effect the other way counts as inactive or inconclusive.

SMILES	VDR inh	PLK1 PBD block	TSG101-PTAP inh	TSHR antagonist	uPA surface inh	VDR confirm	VDR FP	VDR bla	VDR viability
O=C(CCCSc1ccc(Cl)cc1)Nc1cc(S(=O)(=O)N2CCOCC2)ccc1O	?	3.36µM*	-0.3%	-18.2	-22.1%	3.98*	3.16µM*	-6.0%	-8.7%
COc1ccc(SCC(Cc2ccccc2)N2CCN(CC(C)C)CCC2=O)cc1 (centres undefined)	?	·	·	·	·	7.94*	?	4.3%	23.5%
COc1ccc(C(=O)c2coc3c2C(=O)C(=O)c2ccccc2-3)cc1	?	?	-2.4%	-17.7	-4.6%	6.31*	3.16µM*	?	-6.4%
Cc1ccc(C(C[N+](=O)[O-])Sc2ccc(N)cc2)cc1 (centres undefined)	12.6µM*	6.7µM*	-3.0%	21.0	-2.9%	7.52*	?	?	?
CC1=NOC(=O)/C1=C\c1ccc(-c2cc(Cl)ccc2Cl)o1	20µM*	0.597µM*	-2.0%	-0.7	-1.6%	2.99*	?	?	?
Cc1cccc(C2=N[C@@H](Cc3ccccc3)CO2)c1	-0.6%	·	·	·	·	·	·	·	·
COc1ccc(-c2nnc(SCC(=O)NC3CCCC3)nc2-c2ccc(OC)c(OC)c2)cc1OC	16.8%	·	·	·	·	·	·	·	·
O=C1ON=C(c2ccccc2)/C1=C/c1ccc(OS(=O)(=O)c2ccccc2)cc1	?	5.97µM*	-7.2%	-8.7	-2.8%	3.55*	3.16µM*	1.8%	8.2%
CC1=NOC(=O)/C1=C\c1ccc(-c2ccc(Br)cc2)o1	?	0.597µM*	-1.6%	29.0	-6.2%	3.16*	?	0.9%	-18.2%
CCCCOC(=O)c1ccc(NC(=O)COC(=O)CN2C(=O)NC3(CCCC3)C2=O)cc1	13.1%	-2.7%	-3.4%	·	-0.4%	·	·	·	·
Cc1cccc(/C=C/C(=O)c2ccc([N+](=O)[O-])o2)c1	8.91µM*	?	-17.8%	-35.4	7.08µM*	1.12*	1.26µM*	5.17µM*	?
O=C(/C=C/c1ccc(OCc2ccccc2)c(OCc2ccccc2)c1)c1cccnc1	?	-10.4%	-3.8%	30.7	-7.8%	7.08*	3.98µM*	-13.7%	-5.0%
O=C(/C=C/c1ccc(Cl)cc1)c1cccnc1	25.1µM*	?	0.4%	27.0	-10.7%	5.97*	5.62µM*	22.9%	6.7%
Cc1ccc(C)c(NC(=O)CCC(=O)NNS(=O)(=O)c2ccc(Cl)cc2)c1	-6.9%	?	0.7%	1.0	4.2%	·	·	·	·
CN(C(=O)CSc1cn(CC(=O)N2CCCCCC2)c2ccccc12)c1ccccc1	12.9%	·	·	·	·	·	·	·	·
Clc1ccc(Cl)c(-c2nn3c(COc4ccccc4)nnc3s2)c1	?	5.32µM*	-3.3%	-1.3	·	11.2*	7.08µM*	-14.6%	-27.0%
CCN(CC)S(=O)(=O)c1ccc(O)c(NS(=O)(=O)c2ccccc2F)c1	79.4µM*	23.8µM*	-2.7%	6.6	1.4%	16.8*	-20.4%	1.8%	11.3%
Cc1ccc(S(=O)(=O)Oc2ccc(/C=C3\C(=N)N4N=C(S(C)(=O)=O)SC4=NC3=O)cc2)cc1	50.1µM*	15µM*	-3.4%	-16.4	8.7%	?	3.16µM*	23.8%	?
COCCCNCCCCOc1ccc(Br)cc1C	-19.6%	-11.3%	0.2%	10.2	-6.0%	·	·	·	·
Cc1nnc(SCC(=O)NC2CCCCC2)[nH]c1=O	0.0%	-1.6%	-2.6%	-1.3	1.3%	·	·	·	·
Cc1ccc(NC(=O)[C@@H](C)NC(=O)[C@@H]2Cc3ccccc3CN2)cc1	-0.5%	-0.6%	-6.6%	-8.0	4.0%	·	·	·	·
Cc1ccc(-c2ccc(/C=C3\C(=O)ON=C3c3ccccc3)o2)c([N+](=O)[O-])c1	28.2µM*	1.68µM*	-7.3%	-8.8	·	3.77*	?	18.4µM*	13µM*
CCOC(=O)c1cc(-c2ccc(F)cc2)n(CC(=O)NC2CCCCCC2)c1C	-0.8%	·	·	·	·	·	·	·	·
Cc1ccc(C(=O)N2C(=S)C(c3ccc(F)cc3)=NC23CCN(C)CC3)cc1	?	23.8µM*	-0.9%	-5.6	-5.6%	17.8*	22.4µM*	25.9µM*	?
CC(C)(C)C(=O)/C(C#N)=C/c1cccs1	-9.4%	-10.5%	-2.9%	-4.7	3.2%	·	·	·	·
SMILES	VDR inh	PLK1 PBD block	TSG101-PTAP inh	TSHR antagonist	uPA surface inh	VDR confirm	VDR FP	VDR bla	VDR viability
Cc1nn(-c2ccccc2)c(Cl)c1/C=C(/CC(=O)O)c1nc2ccccc2s1	3.2%	-11.2%	-7.5%	·	1.3%	·	·	·	·
CCOC(=O)c1sc(N)c(C(=O)Nc2ccccc2OC)c1C	70.8µM*	4.74µM*	1.9%	-5.6	-14.8%	10.6*	?	-14.9%	?
Cc1ccc(C(=O)Nc2nnc(SCc3cc(=O)n4ccc(C)cc4n3)s2)cc1	16.2%	·	·	·	·	·	·	·	·
CC(C)c1nnc(NC(=O)c2nc(S(=O)(=O)Cc3ccc(F)cc3)ncc2Cl)s1	10µM*	-22.0%	0.4%	-75.1*	1.3%	7.52*	3.55µM*	16.4µM*	10µM*
O=C(CCN1CCCCCC1)c1ccccc1	-6.8%	?	-4.3%	-3.3	-4.7%	·	·	·	·
O=C(NCc1cccc(Br)c1)c1cccn1-c1nnc(N2CCCCC2)s1	14.9%	·	·	·	·	·	·	·	·
CCS(=O)(=O)c1ncc(Cl)c(C(=O)N2CCN(c3cccc(Cl)c3)CC2)n1	8.91µM*	·	·	·	·	2.82*	2.82µM*	2.91µM*	9.47µM*
CCC(CO)Oc1cc(NCc2ccccc2Cl)c2ncn(C(C)C)c2c1 (centres undefined)	-0.7%	-16.5%	-2.2%	-11.4	6.1%	·	·	·	·
O=C(O)CN1C(=O)/C(=C\C(Br)=C\c2ccccc2)SC1=S	35.5µM*	5.97µM*	-3.2%	-1.0	-5.8%	?	18.4%	?	?
Nc1c(C(=O)c2ccccc2)sc2nsc(SCCN3CCOCC3)c12	14.2%	3.2%	3.2%	-4.3	-12.7%	·	·	·	·
O=c1c2c([N+](=O)[O-])cc([N+](=O)[O-])cc2nc2ccccn12	-16.4%	-4.2%	2.0%	-13.0	?	·	·	·	·
CC1=C(C(=O)Nc2cccnc2)C(c2cccc(Br)c2)n2nc(SCc3ccccc3)nc2N1 (centres undefined)	-22.6%	·	·	·	·	·	·	·	·
